Data taken from the supplement of paper PMC7261846.
± gives the uncertainty stated by the source.

Test system: Candida albicans SNY425 biofilm
Assay: biofilm OD600 with compound plus antifungal (OD600 (absorbance)); higher = more biofilm remaining
[1] = assay detail: disruption of 24-h mature biofilm (compound + antifungal for a second 24 h)
[2] = assay detail: sustained inhibition (compound + antifungal during 90-min adherence and 24-h growth)

Structure (SMILES) | biofilm OD600 [1] | biofilm OD600 [2]
CN1C(=O)[C@]23CC4=CC=C[C@H](O)[C@H]4N2C(=O)[C@@]1(CO)SS3 [Gliotoxin] + OC(Cn1cncn1)(Cn1cncn1)c1ccc(F)cc1F [fluconazole] (first compound 1 µM) | 0.211 ± 0.0079 | 0.0782 ± 0.0052
CN1C(=O)[C@]23CC4=CC=C[C@H](O)[C@H]4N2C(=O)[C@@]1(CO)SS3 [Gliotoxin] + CC[C@H](C)C[C@H](C)CCCCCCCCC(=O)N[C@H]1C[C@@H](O)[C@@H](NCCN)NC(=O)[C@@H]2[C@@H](O)CCN2C(=O)[C@H]([C@H](O)CCN)NC(=O)[C@H]([C@H](O)[C@@H](O)c2ccc(O)cc2)NC(=O)[C@@H]2C[C@@H](O)CN2C(=O)[C@H]([C@@H](C)O)NC1=O [caspofungin] (first compound 1 µM) | 0.217 ± 0.0081 | 0.0858 ± 0.0052
NCCc1ccc(S(=O)(=O)F)cc1 + C[C@@H]1[C@H](O)[C@@H](C)/C=C/C=C/C=C/C=C/C=C/C=C/C=C/[C@H](O[C@@H]2O[C@H](C)[C@@H](O)[C@H](N)[C@@H]2O)C[C@@H]2O[C@](O)(C[C@@H](O)C[C@@H](O)[C@H](O)CC[C@@H](O)C[C@@H](O)CC(=O)O[C@H]1C)C[C@H](O)[C@H]2C(=O)O [amphotericin B] (first compound 4 µM) | 0.303 ± 0.0047 | 0.184 ± 0.011
CN1C(=O)[C@]23CC4=CC=C[C@H](O)[C@H]4N2C(=O)[C@@]1(CO)SS3 [Gliotoxin] + C[C@@H]1[C@H](O)[C@@H](C)/C=C/C=C/C=C/C=C/C=C/C=C/C=C/[C@H](O[C@@H]2O[C@H](C)[C@@H](O)[C@H](N)[C@@H]2O)C[C@@H]2O[C@](O)(C[C@@H](O)C[C@@H](O)[C@H](O)CC[C@@H](O)C[C@@H](O)CC(=O)O[C@H]1C)C[C@H](O)[C@H]2C(=O)O [amphotericin B] (first compound 1 µM) | 0.226 ± 0.0062 | 0.0908 ± 0.0077
NCCc1ccc(S(=O)(=O)F)cc1 + CC[C@H](C)C[C@H](C)CCCCCCCCC(=O)N[C@H]1C[C@@H](O)[C@@H](NCCN)NC(=O)[C@@H]2[C@@H](O)CCN2C(=O)[C@H]([C@H](O)CCN)NC(=O)[C@H]([C@H](O)[C@@H](O)c2ccc(O)cc2)NC(=O)[C@@H]2C[C@@H](O)CN2C(=O)[C@H]([C@@H](C)O)NC1=O [caspofungin] (first compound 4 µM) | 0.29 ± 0.0053 | 0.172 ± 0.0053
NCCc1ccc(S(=O)(=O)F)cc1 + OC(Cn1cncn1)(Cn1cncn1)c1ccc(F)cc1F [fluconazole] (first compound 4 µM) | 0.278 ± 0.0089 | 0.109 ± 0.0077
